The record followed here is PubChem BioAssay.

Assay [1] can be described thus: resazurin metabolic signal in HepG2 cells – cell-based, resazurin fluorescence, 24 h, PK04 Diversity Set, profiling panel (AID 1172). The note with it: HepG2 viability, higher = more signal. (Resazurin is reduced to fluorescent resorufin, in cell work by metabolically active cells.)
A short description of assay [2]: budding yeast growth changes without added modifier – OD600, strain BY4716, 24 h, basal condition, primary screen (AID 1173). The settings on record: S. cerevisiae BY4716 growth, OD600, 24 h; higher = more signal, called active from +8 up or from −8 down.
Assay [3] can be described thus: viability profiling in MM1S myeloma cells – cell-based, resazurin fluorescence, basal, 24 h, PK04 Diversity Set, profiling panel (AID 1174).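 Note: MM1S multiple myeloma cell line.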 The note with it: higher = more signal, called active from +8 up or from −8 down.
The target in assay [4] is Dihydroorotate dehydrogenase (quinone), mitochondrial (Plasmodium falciparum (isolate 3D7)) (UniProt Q08210). In words: inhibition of P. falciparum DHODH – biochemical, C-terminal His tag, absorbance 600 nm, primary screen (AID 1175).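 Note: recombinant parasite enzyme with a five histidine tag at its C terminus.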 The note with it: PfDHODH enzyme, DCIP absorbance 600 nm; higher = more signal, called active from +8 up or from −8 down.
The nature of assay [5]: inhibition of PAO1 biofilm formation – strain PAO1, LB-PBS medium, absorbance 600 nm, primary screen (AID 1176). The settings on record: P. aeruginosa PAO1 growth/biofilm, A600, 12 h; higher = more signal.
The nature of assay [6]: growth modulation of vineyard yeast isolate – strain RM11-1a, OD600, basal, 24 h, primary screen (AID 1177).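 Note: cultures grown under basal conditions with no added stressor.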 The note with it: S. cerevisiae RM11-1a growth, OD600, 24 h; higher = more signal, called active from +8 up or from −8 down.
The nature of assay [7]: growth of efflux-deficient E. coli DRC39 – strain DRC39, OD650, 24 h, E. coli filamentation inducers, primary screen (AID 1178).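 Note: growth measured as culture turbidity by optical density at 650 nm.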 The settings on record: E. coli DRC39 acrAB, higher = more signal, called active from +8 up or from −8 down.
A short description of assay [8]: growth of efflux-deficient E. coli DRC39 – strain DRC39, OD650, 48 h, E. coli filamentation inducers, primary screen (AID 1179).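 Note: screen aims at cell division blockers that make cells filament.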 The note with it: E. coli DRC39 delta-acrAB growth, higher = more signal, called active from +8 up or from −8 down.
Assay [9] is described as follows: viability profiling in RPMI8226 myeloma cells – cell-based, resazurin fluorescence, basal, 24 h, PK04 Diversity Set, profiling panel (AID 1180).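 Note: RPMI8826 multiple myeloma cell line at 5000 cells per well.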 The settings on record: higher = more signal.
In assay [10] the target is E3 ubiquitin-protein ligase XIAP (Homo sapiens) (UniProt P98170). The assay is described as follows: small molecules binding XIAP protein – biophysical, small-molecule microarray, fluorescence 635 nm, primary screen (AID 1181).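 Note: score merges 667 nm emission and signal to noise over triplicate slides.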 The note with it: higher = more signal.
The subject of assay [11] is XIP peptide (Xip251-270) binding. The assay is described as follows: XIP fragment 251-270 binding compounds – biochemical, small-molecule microarray, fluorescence 635/667 nm, 0.1 µg/mL protein, primary screen (AID 1182). The settings on record: fluorescent protein binding, 635 nm, higher = more signal, called active from +8 up or from −8 down.
A further assay relates to XIP peptide (Xip251-270). In words: compounds binding XIP fragment 251-270 – biochemical, small-molecule microarray, fluorescence 635/667 nm, 0.5 µg/mL protein, primary screen (AID 1183). The settings on record: fluorescence 635 nm, higher = more signal.
The nature of assay [12]: blood-stage malaria parasite viability loss – strain 3D7, DAPI fluorescence, 100 nL, primary screen (AID 1184).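 Note: parasites grown inside human red blood cells in medium with human serum.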 The settings on record: P. falciparum 3D7 growth, 3 d, higher = more signal.
The target in assay [13] is Homeobox protein Hox-A13 (Mus musculus) (UniProt Q62424). In words: disruptors of Hoxa13 oligonucleotide interaction – biochemical, fluorescence polarization, labeled oligonucleotide, primary screen (AID 1185). The settings on record: Hoxa13:DNA binding, 15 min, higher = more signal, called active from +8 up or from −8 down. A general note: In fluorescence polarisation assays a small probe gives low polarisation when free and higher when bound to something large.

A short description of assay [14]: blockers of DNA damage checkpoint Chk1 activation – imaging, HeLa, hydroxyurea, phospho-Chk1 antibody, percent positive cells, primary screen (AID 1186). The settings on record: hydroxyurea-induced phospho-Chk1 immunofluorescence imaging, higher = more signal.
A short description of assay [15]: blockers of DNA damage checkpoint Chk1 activation – imaging, HeLa, hydroxyurea, phospho-Chk1 nuclear intensity, primary screen (AID 1187). The note with it: hydroxyurea-induced phospho-Chk1 immunofluorescence imaging, higher = more signal.

Each structure is given as a SMILES string. Calls of active or inactive are those of the source. Unless noted, the rule behind the calls is not given here.

Sequence of Dihydroorotate dehydrogenase (quinone), mitochondrial (Plasmodium falciparum (isolate 3D7)) (Q08210 whole entry, looked up): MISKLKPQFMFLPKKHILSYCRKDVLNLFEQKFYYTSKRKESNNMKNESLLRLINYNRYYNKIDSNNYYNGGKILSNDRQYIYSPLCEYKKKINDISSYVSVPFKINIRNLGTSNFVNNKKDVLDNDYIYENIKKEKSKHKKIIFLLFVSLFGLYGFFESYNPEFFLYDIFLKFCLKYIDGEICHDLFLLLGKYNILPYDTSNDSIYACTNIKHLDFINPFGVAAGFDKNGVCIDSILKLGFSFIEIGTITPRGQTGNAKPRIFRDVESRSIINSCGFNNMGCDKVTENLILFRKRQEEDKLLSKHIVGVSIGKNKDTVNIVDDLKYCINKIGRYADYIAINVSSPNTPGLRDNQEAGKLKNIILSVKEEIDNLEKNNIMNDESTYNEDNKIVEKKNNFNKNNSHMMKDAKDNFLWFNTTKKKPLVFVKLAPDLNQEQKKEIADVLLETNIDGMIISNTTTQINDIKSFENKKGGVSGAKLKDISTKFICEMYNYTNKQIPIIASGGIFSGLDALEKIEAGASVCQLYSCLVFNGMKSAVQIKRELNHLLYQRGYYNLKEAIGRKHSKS
Sequence of Homeobox protein Hox-A13 (Mus musculus) (Q62424 whole entry, looked up): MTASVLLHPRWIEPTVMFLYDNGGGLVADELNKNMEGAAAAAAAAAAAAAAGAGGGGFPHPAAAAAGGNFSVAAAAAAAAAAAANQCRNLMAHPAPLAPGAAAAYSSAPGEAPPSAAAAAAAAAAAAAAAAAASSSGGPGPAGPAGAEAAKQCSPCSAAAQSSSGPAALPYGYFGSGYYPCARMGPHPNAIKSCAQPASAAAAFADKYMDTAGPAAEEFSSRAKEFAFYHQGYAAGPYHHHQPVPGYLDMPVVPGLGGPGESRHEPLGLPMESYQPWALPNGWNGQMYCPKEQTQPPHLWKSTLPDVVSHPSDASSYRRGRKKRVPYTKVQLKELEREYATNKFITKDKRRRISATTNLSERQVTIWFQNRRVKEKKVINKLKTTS
Sequence of E3 ubiquitin-protein ligase XIAP (Homo sapiens) (P98170 whole entry, looked up, the tested form may be a part): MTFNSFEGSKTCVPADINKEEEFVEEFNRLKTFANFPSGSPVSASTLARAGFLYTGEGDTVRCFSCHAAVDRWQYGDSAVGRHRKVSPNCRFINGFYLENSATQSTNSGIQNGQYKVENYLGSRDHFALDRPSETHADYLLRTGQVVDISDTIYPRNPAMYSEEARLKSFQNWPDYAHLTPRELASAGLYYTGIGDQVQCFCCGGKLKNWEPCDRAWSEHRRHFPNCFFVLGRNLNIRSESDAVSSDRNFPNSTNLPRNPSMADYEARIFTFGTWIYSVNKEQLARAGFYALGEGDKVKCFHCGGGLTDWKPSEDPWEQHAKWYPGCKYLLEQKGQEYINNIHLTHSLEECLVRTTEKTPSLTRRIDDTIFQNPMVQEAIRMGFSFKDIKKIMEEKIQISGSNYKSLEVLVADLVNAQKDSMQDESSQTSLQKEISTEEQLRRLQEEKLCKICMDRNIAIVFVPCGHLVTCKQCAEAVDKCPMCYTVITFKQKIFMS

`CC1CC/C=C\[C@H]2OC34C=CCN(C(C)(C)C)C(=O)[C@H]3N(CCCO)C(=O)[C@@H]4C2C(=O)O1` (some centres undefined): the z-score was -0.216 in assay [1]; 1 (inactive) in assay [2]; -0.32 (inactive) in assay [3]; 0.261 (inactive) in assay [5]; 0.0605 (inactive) in [6]; -0.282 (inactive) in [7]. The z-score was -0.52 (inactive) in assay [8]; 0.276 in assay [9]; 0.428 in [12]; -3.59 (inactive) in assay [13]; 0.0854 (inactive) in assay [14]; -0.248 (inactive) in [15]. Further, the composite z-score in [4] was -0.555 (inactive); in assay [10], -0.02; in assay [11] it was 0.453 (inactive); in the assay on XIP peptide (Xip251-270), 0.774.

Consider `CO[C@H]1O[C@H](CO)[C@@H](OC(=O)Nc2ccccc2)[C@H](OC(=O)Nc2ccccc2)[C@H]1OC(=O)Nc1ccccc1`, for which the z-score is -1.08 in assay [1]; 0.0367 (inactive) in assay [2]; -2.78 (inactive) in [3]; -0.317 (inactive) in [5]; 1.84 (inactive) in assay [6]; 1.48 (inactive) in [7]. Moreover, the z-score in assay [8] was 0.536 (inactive); in [9] it was -1.95; in assay [12] it was -2.51; in [13], -6.21 (inactive); in assay [14], -0.0874 (inactive); in [15] it was 0.511 (inactive). The composite z-score was 1.02 (inactive) in assay [4], -0.0125 in assay [10], 0.142 (inactive) in assay [11] and 0.69 in the assay on XIP peptide (Xip251-270).

Regarding `CCCCCC1=C2CNC(Cc3ccccc3)(C(=O)OC)C=C2C(C)C1=O` (centres undefined), the z-score in [1] was -1.19; in assay [2] it was 1.36 (inactive); in assay [3], -1.79 (inactive); in assay [5], 0.026 (inactive); in assay [6] it was 0.546 (inactive); in assay [7], -0.767 (inactive). The z-score in assay [8] is -0.217 (inactive); in [9], -1.5; in assay [12], -0.662; in assay [13] it was -8.44 (active); in assay [14], 1.14 (inactive); in [15], 0.846 (inactive). Besides, the composite z-score is -0.461 (inactive) in assay [4], -0.138 in assay [10], -0.186 (inactive) in assay [11] and 0.247 with XIP peptide (Xip251-270).

Turning to `COC(=O)[C@]1(Cc2ccccc2)N=C(c2ccc(OCCCO)cc2)O[C@@H]1c1ccccc1CN=[N+]=[N-]`, the z-score was -4.19 in [1]; -0.813 (inactive) in assay [2]; -8.88 (active) in assay [3]; 1.84 (inactive) in assay [5]; 2.72 (inactive) in assay [6]; 1.28 (inactive) in [7]. The z-score was -0.88 (inactive) in [8]; -7.14 in assay [9]; -2.47 in assay [12]; -1.89 (inactive) in [13]; -0.623 (inactive) in assay [14]; -0.631 (inactive) in assay [15]. In addition, the composite z-score in [4] is 1.94 (inactive); in [10], 0.0159; in assay [11] it was 0.506 (inactive); with XIP peptide (Xip251-270) it was 0.753.

As for `COC(=O)[C@@]1(Cc2ccccc2)N=C(c2ccc(OCCCO)cc2)O[C@H]1c1ccccc1CN=[N+]=[N-]`, the z-score in assay [1] is -4.1; in [2], 1.24 (inactive); in assay [3], -7.62 (inactive); in [5], 2.45 (inactive); in assay [6], 2.85 (inactive); in assay [7], 0.876 (inactive). Also, the z-score in assay [8] is 0.93 (inactive); in assay [9], -6.42; in assay [12], -2.42; in [13] it was -1.25 (inactive); in [14], -0.727 (inactive); in [15], -0.906 (inactive). For the same compound, the composite z-score in [4] was 0.468 (inactive); in [10], 0.0549; in assay [11], -0.139 (inactive); in the assay with XIP peptide (Xip251-270), 0.85.

With `N#Cc1ccc(C(O)C2C=CC3C(=O)NC(=O)C3N2Nc2ccc(Cl)cc2Cl)cc1` (centres undefined), the z-score in assay [1] was -1.53; in assay [2], -14.4 (active); in assay [3], -1.43 (inactive); in assay [5], 1.26 (inactive); in assay [6], -0.633 (inactive); in [7], -0.48 (inactive). The z-score is -0.413 (inactive) in assay [8]; -1.35 in assay [9]; 0.684 in [12]; -5.63 (inactive) in assay [13]; 0.731 (inactive) in assay [14]; 0.688 (inactive) in assay [15]. Besides, the composite z-score in [4] is -0.173 (inactive); in assay [10] it was 0.0856; in [11] it was 1.42 (inactive); with XIP peptide (Xip251-270), 0.0653.

For `COc1ccc([Si](C)(C)[C@@H]2[C@@H](CC(=O)N(CCO)Cc3ccccc3)O[C@]3(C(=O)N(Cc4ccc(N5C(=O)c6cccc7cccc5c67)cc4)c4ccccc43)[C@H]2C)cc1`, the z-score in [1] was -1.17; in assay [2], 1.21 (inactive); in assay [3], -1.48 (inactive); in assay [5], 1.56 (inactive); in assay [6] it was 2.5 (inactive); in assay [7], 0.302 (inactive). Besides, the z-score is -0.22 (inactive) in assay [8]; -1.85 in assay [9]; -1.17 in [12]; -1.19 (inactive) in [13]; 0.398 (inactive) in [14]; -0.601 (inactive) in assay [15]. Moreover, the composite z-score was -0.992 (inactive) in assay [4], 0.237 in assay [10], 1.28 (inactive) in assay [11] and 0.577 in the assay with XIP peptide (Xip251-270).

In the case of `CN(C)CCCC[C@@H]1NC(=O)[C@@H]2C[C@H](C(=O)NCCCCCCNC(=O)CS)[C@H](c3ccc(O)cc3)N2C1=O`, the z-score in assay [1] was 0.155; in [2] it was -0.17 (inactive); in [3], -0.353 (inactive); in assay [5], 0.767 (inactive); in assay [6], -0.264 (inactive); in assay [7] it was -0.19 (inactive). Also, the z-score is -0.551 (inactive) in assay [8]; 0.0875 in [9]; -0.0596 in [12]; -1.31 (inactive) in assay [13]; -0.282 (inactive) in assay [14]; -0.405 (inactive) in [15]. In addition, the composite z-score is -0.173 (inactive) in [4], 0.0013 in [10], 0.237 (inactive) in [11] and 0.859 in the assay on XIP peptide (Xip251-270).

Regarding `O=C1C2C=CC(C(O)c3ccc([N+](=O)[O-])cc3)N(Nc3ccccc3F)C2C(=O)N1c1ccccc1` (centres undefined), the z-score in assay [1] was -0.54; in assay [2], -1.45 (inactive); in assay [3] it was -0.348 (inactive); in assay [5], 1.19 (inactive); in assay [6], 0.646 (inactive); in [7] it was -0.892 (inactive). Also, the z-score in [8] was -0.591 (inactive); in assay [9], -0.608; in [12], -0.111; in [13], -3.41 (inactive); in [14], 0.8 (inactive); in assay [15] it was -0.314 (inactive). The composite z-score was 0.15 (inactive) in assay [4], 0.0049 in assay [10], 0.946 (inactive) in [11] and 0.679 with XIP peptide (Xip251-270).
